High-throughput results as filed in PubChem.
This is a sample that favours compounds with a hit; in the whole collection about 0.92% have one here.
FEN1 inh: blocks human flap endonuclease 1; P39748; Recombinant FEN1 flap cleavage, fluorescence, 15 min; Potency, µM (series often up to 114 µM), without a hit: top-dose activity change, negative = inhibition, most hits filed as inhibitors; actives 0.35% (n = 390,000); AID 588795; also: nearly all actives have a fitted effect of over 65% in size
Target sequence (P39748 whole entry, looked up): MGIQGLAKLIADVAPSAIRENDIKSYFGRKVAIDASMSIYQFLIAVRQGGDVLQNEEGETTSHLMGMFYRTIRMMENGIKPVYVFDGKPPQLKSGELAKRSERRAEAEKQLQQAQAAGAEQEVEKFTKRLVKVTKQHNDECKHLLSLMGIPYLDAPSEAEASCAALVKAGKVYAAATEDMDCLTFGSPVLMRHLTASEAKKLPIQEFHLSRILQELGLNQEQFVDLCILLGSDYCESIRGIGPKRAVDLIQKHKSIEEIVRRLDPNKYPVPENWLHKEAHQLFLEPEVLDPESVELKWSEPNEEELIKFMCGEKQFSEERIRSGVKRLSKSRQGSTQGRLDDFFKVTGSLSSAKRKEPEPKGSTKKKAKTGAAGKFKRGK
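With each library titrated from low to high concentration, compounds met 10 nM FEN1 for 15 min at room temperature before 50 nM substrate was added; readings at 0 and 15 min fed four-parameter Hill curve fits.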
TDP1 inh: TDP1 (human) enzyme inhibition. Potency, µM (series often up to 130 µM), without a hit: top-dose activity change, negative = inhibition, most hits filed as inhibitors. recombinant TDP1, AlphaScreen DNA substrate cleavage. actives 0.28% (n = 350,000). AID 485290; also: nearly all actives have a fitted effect of over 40% in size
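Steps: enzyme plus compound, 15 min RT; add biotin/phosphotyrosine-FITC oligonucleotide (15 nM final), react 5 min; add donor/acceptor beads (10 ug/ml final), 10 min; read AlphaScreen. Tdp1 at 1 nM final.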
BLM helicase inh: Bloom syndrome helicase (human) inhibition. P54132. recombinant BLM DNA unwinding, fluorescence dequenching. Potency, µM (highest dose often 56.1 µM), inactives show at the top dose activity change, negative = inhibition, most hits filed as inhibitors. actives 0.2% (n = 350,000);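 also: plate controls were vehicle for no effect and no enzyme for full effect; nearly all actives have a fitted effect of over 35% in size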
RECQ1 helicase: inhibitors of human RECQ1 DNA helicase; P46063; RECQ1 DNA unwinding, red fluorescence kinetic read; Potency, µM (titrated, usually from 57.3 µM), for inactives: at the top dose activity, negative = inhibition, most hits filed as inhibitors; actives 0.54% (n = 240,000);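 also: plate controls were vehicle for no effect and no enzyme for full effect; nearly all actives have a fitted effect of over 30% in size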
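50 nM RECQ1T1 preincubated 15 min with compound in Tris pH 8.0 buffer with MgCl2, DTT, Tween-20 and 2.5 ug/ml poly(dI-dC); started with 200 nM TAMRA/BHQ-2 forked duplex and 2 mM ATP. Unwinding read as fluorescence (525/598 nm), two reads 2 h apart.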
APEX1 inh: blocks human APE1 abasic DNA cleavage. recombinant APE1, TAMRA/BHQ-2 abasic DNA cleavage fluorescence. Potency, µM (doses to about 65.8 µM), without a hit: at the top dose activity change, negative = inhibition, hits mostly inhibitors. actives 0.35% (n = 350,000). AID 2517;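 also: plate controls were vehicle for no effect and reference inhibitor for full effect; nearly all actives have a fitted effect of over 55% in size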
Target sequence (P27695 whole entry, looked up): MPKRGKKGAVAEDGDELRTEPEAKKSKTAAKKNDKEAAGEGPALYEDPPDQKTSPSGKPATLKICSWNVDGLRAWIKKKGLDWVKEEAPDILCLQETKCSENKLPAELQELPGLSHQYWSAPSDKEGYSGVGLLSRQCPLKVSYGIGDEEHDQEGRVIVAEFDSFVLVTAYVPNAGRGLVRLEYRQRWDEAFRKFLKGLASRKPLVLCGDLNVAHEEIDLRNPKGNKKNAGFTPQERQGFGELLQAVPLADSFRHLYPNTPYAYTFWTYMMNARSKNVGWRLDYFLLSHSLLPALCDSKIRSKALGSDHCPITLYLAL
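APE1 at 0.75 nM final was preincubated with compound 15 min at room temperature, then 50 nM double-stranded THF abasic-site substrate (5'-TAMRA/3'-BHQ-2) was added. Fluorescence (ex 525/em 598 nm) was read kinetically; third-minus-first read gave activity.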
Numbers without * were called inactive; i = inactive; ? = inconclusive; · = not tested or not shown; [ ] = another dose, or the depositor's remark. Calls follow the shape of the dose curve; as a rule, active = well fitted curve in the direction sought with a large enough effect; inconclusive = small, poorly fitted or top-dose-only effect, or another doubt; inactive = no such curve, though single readings can be large; an effect the other way counts as inactive or inconclusive. Unless noted, % is scaled to controls: 0 for no effect and ±100 for the full control effect; potency is read from the fitted curve at half-maximal effect.

SMILES	FEN1 inh	TDP1 inh	BLM helicase inh	RECQ1 helicase	APEX1 inh
[O-][n+]1onc2c1CCC(=N/O)/C2=N\Nc1ccccc1	·	6%	32µM*	?	?
CCCCCCCCCCCC1=C(O)C(=O)C=C(O)C1=O	?	26%[56.1 µM]	-7%	-12%	?
COc1ccc(NC(=O)CSc2nc(NS(=O)(=O)c3ccccc3)cc(=O)[nH]2)cc1	56µM*	·	?	14µM*	?
O=S(=O)(c1ccc(NC(=S)NN=C2CCCCC2)cc1)N1CCOCC1	0%	5%	-5%	0%	35µM*
Cc1ccccc1-c1nccc(-n2ccnc2)n1	·	·	3%	-6%	3%
Cc1cc(=O)[nH]c2nnc(SCC(=O)Nc3ccc(OC(F)(F)F)cc3)n12	14%	3%	3%	·	·
CC(=O)N[C@H](Cc1c[nH]c2ccccc12)C(=O)O	-4%	·	·	·	·
COc1ccccc1/C=C1\SC(=S)N(CCC(=O)Nc2ccc(C(=O)O)c(O)c2)C1=O	?	·	-9%	·	-3%
CC(C)S(=O)(=O)C1=NSC2=NC(=O)/C(=C\c3ccc(-c4cccc(C(=O)O)c4)o3)C(=N)N21	22µM*	2%	-4%	8%	-4%
Cc1cccn2c(=O)c3cc(S(=O)(=O)c4ccccc4)c(=N)n(Cc4ccco4)c3nc12	4%	1%	28µM*	i	-1%
Nc1cccc2nc3ccccc3cc12	-2%	-5%	208%	14%	?
CCOC(=O)c1cc(-c2ccc(/C=C3/C(=O)N(c4ccc(C(=O)O)cc4)N=C3C)o2)ccc1Cl	-21%	·	-1%	·	8.4µM*
CC(C)N=c1scc(-c2cccs2)n1/N=C/c1ccc(O)c(O)c1O	-19%	12%	-21%	-17%	-7%
CCOC(=O)c1sc(NC(=O)C2C3C=CC(C3)C2C(=O)O)nc1C (configuration not stated)	4%	79µM*	-3%	0%	?
CC1CN(S(=O)(=O)c2ccc(C(=O)Nc3nccs3)cc2)CC(C)O1 (configuration not stated)	18%	1%	0%	1%	5%
Cc1ccc2[nH]c(=O)c3cc(C(=O)N4CCN(C(=O)c5ccco5)CC4)sc3c2c1	11%	56µM*	-9%	-24%	?
COc1cc2nc(N3CCN(C(=O)[C@H]4CCCO4)CC3)nc(N)c2cc1OC	·	8%	1%	i	-5%
O=C(Nc1cccc(Cl)c1)c1cc(S(=O)(=O)N2CCCc3ccccc32)ccc1F	-18%	5%	-7%	·	·
COc1ccc(-n2c(NC(=O)c3ccco3)c(C#N)c3nc4ccccc4nc32)cc1	?	3%	32µM*	17%	2%
CC(C)(C)c1ccc(S(=O)(=O)c2cnc(SCC(=O)Nc3ccc(F)c(Cl)c3)[nH]c2=O)cc1	50µM*	·	-16%	·	·
O=c1c([N+](=O)[O-])c(O)c2ccccc2n1Cc1ccccc1	11µM*	·	-5%	·	10%
Cc1ccccc1CNC(=O)Cn1ncn2nc(-c3cccs3)cc2c1=O	89µM*	6%	-2%	·	·
O=C(NCCc1ccccc1)c1ccc2nc(-c3ccco3)c(-c3ccco3)nc2c1	-15%	-2%	7.1µM*	?	?
CCCCc1cc2c(cn1)=C(OC(=O)c1cccs1)C(C)(OC(=O)CC)C(=O)C=2 (configuration not stated)	·	8%[21 µM]	-8%[12.4 µM]	5%[11.5 µM]	-5%[12.4 µM]
O=C(CSc1ncc2c(n1)-c1ccccc1N(Cc1ccccc1)S2(=O)=O)Nc1ccccc1	2%	3%	0%	·	·
SMILES	FEN1 inh	TDP1 inh	BLM helicase inh	RECQ1 helicase	APEX1 inh
Cc1cc2c(s1)c1cnn(Cc3ccc(Cl)cc3)c(=O)c1n2C	·	35µM*	·	·	·
Cc1noc(C)c1-c1nc(Nc2ccncc2)c2ccccc2n1	·	28µM*	-6%	-6%	-8%
NNc1nc2sc3c(c2c(=O)n1Cc1ccccc1)CCC3	-1%	·	-12%	-3%	-9%
Cc1ccc(Cl)cc1-n1c(CCC(=O)O)ccc1-c1cccs1	-11%	·	-3%	·	·
CCC1CC=CC2C1C(=O)N(Cc1ccccc1)C2c1ccc(OC)c(Cl)c1 (configuration not stated)	1%	3%	-11%	i	-4%
COc1cc2c(NC3CCN(C(C)C)CC3)nc(N3CCCN(C)CC3)nc2cc1OCCOCCN(C)C	40µM*	·	·	·	·
Oc1c(Br)cc(/C=N/n2c(-c3ccccc3)n[nH]c2=S)c(Br)c1O	·	?	0.79µM*	·	0.42µM*
O=C1NC(=S)NC1=Cc1ccco1	45µM*	·	·	·	·
CCCc1nc2c(=O)n(C)c(=O)nc-2n(C)n1	-6%	6%	2.8µM*	?	?
Cc1n[nH]c(C)c1Sc1ccccc1N=Cc1cc(Cl)cc([N+](=O)[O-])c1O	79µM*	2%	-1%	-6%	0%
O=C(CCS(=O)(=O)c1ccccc1Cl)NCc1ccc(F)cc1	-3%	0%	0%	-3%	7%
CCCCC/C=C\C\C=C/C=C/C=C/[C@@H](SCC(N)C(=O)NCC(=O)O)[C@@H](O)CCCC(=O)O (some centres not stated)	·	5%	-1%	-1%	30%
C[N+]1(C)CC[C@@H](OC(=O)[C@@](O)(c2ccccc2)C2CCCC2)C1	·	14%[21 µM]	-1%[21.4 µM]	-7%[25.9 µM]	1%[21 µM]
